Data as given in PubChem BioAssay (NCI).
The panel holds about 79,000 compounds, 15% with a hit somewhere; the sample as a whole holds those more often. Values without a mark were called inactive. The source made the active and inactive calls. No stated cut-off is given here; in the data, active means growth inhibition above about 70%; inactive means the rest.

Assays:
[1] = NCI Yeast Anticancer Drug Screen. Data for the rad50 strain (AID 155);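 further: 0% = growth of vehicle-only cultures of the same strain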; details: S. cerevisiae rad50 strain growth inhibition; at 50.0 µM; stronger effect = higher value
Outline: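 DNA repair mutant yeast, compound exposure, growth read-out; inhibition is taken relative to vehicle.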

[2] = NCI Yeast Anticancer Drug Screen. Data for the mec2-1 strain (AID 157); details: S. cerevisiae mec2-1 strain, at 50.0 µM, stronger effect = higher value
Outline: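 Each compound was tested on mec2-1 yeast, a strain altered in DNA damage repair or cell cycle control. Growth inhibition is reported relative to vehicle.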

[3] = NCI Yeast Anticancer Drug Screen. Data for the sgs1 mgt1 strain (AID 161);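 further: 0% = growth of cultures given vehicle only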; details: S. cerevisiae sgs1 mgt1 strain, at 50.0 µM, stronger effect = higher value
Outline: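 Inhibition of yeast growth, normalised to vehicle-treated controls, is reported for a strain bearing genetic alterations in DNA damage repair.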

[4] = NCI Yeast Anticancer Drug Screen. Data for the cln2 rad14 strain (AID 165);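 further: 0% = growth equal to vehicle treated cultures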; details: S. cerevisiae cln2 rad14 strain, at 50.0 µM, stronger effect = higher value
Outline: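 Test compounds were added to cln2 rad14 yeast cultures; inhibition of growth was then determined by comparison with vehicle treatment.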

[5] = NCI Yeast Anticancer Drug Screen. Data for the bub3 strain (AID 167); details: S. cerevisiae bub3 mutant strain, at 50.0 µM, stronger effect = higher value
Outline: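 In this screen, a yeast mutant lacking normal mitotic checkpoint function is challenged with compound. Relative growth versus vehicle gives the inhibition value.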

[6] = NCI Yeast Anticancer Drug Screen. Data for the mlh1 rad18 strain (AID 175); details: S. cerevisiae mlh1 rad18 strain growth inhibition; at 50.0 µM; stronger effect = higher value
Outline: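 Inhibition values reflect reduced growth of mutant yeast versus vehicle-treated controls following compound exposure; the mutations affect DNA damage repair.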

SMILES | growth inhibition [1] | growth inhibition [2] | growth inhibition [3] | growth inhibition [4] | growth inhibition [5] | growth inhibition [6]
CCCN1C(=O)c2cc(=O)n(Cc3ccccc3)c(O)c2C1C (stereo unspecified) | 6.95% | 33% | 4.7% | 8.4% | -9.45% | 13.8%
CCCCOCN1COCN(COCCCC)C1=O | -2.3% | -17.4% | -0.45% | 6.95% | 18.1% | 6.2%
O=c1cc(O)n(C2=NCCN2)[nH]1 | -6.45% | -23.6% | -0.2% | 16.2% | -12.5% | -9.95%
Cc1ccc(N=NC(=O)NNc2ccc(C)cc2Br)c(Br)c1 | 19.4% | -8.8% | -3.8% | 15.2% | -6.5% | 14.6%
CC(=O)Nc1ccc(O)c(C(=O)O)c1 | -8.6% | 7.3% | -8.55% | -6% | 24.1% | -24.4%
CCOC(=O)c1[nH]c(CC(=O)O)c(C(=O)O)c1C | 15.7% | 26.4% | 24.4% | 0.4% | 16.4% | 15.2%
O=C1C=C(c2ccccc2)C(=O)C(c2ccccc2)=C1c1ccccc1 | 73.2% (active) | 88.2% (active) | 88.8% (active) | 80% (active) | 78.2% (active) | 89.6% (active)
N#[N+]c1ccc2c(c1)C(=O)c1ccccc1-2 | 3.2% | 0.05% | -0.6% | -46.2% | 8.6% | -6.65%
O=C(NNC(=S)NCc1ccccc1)C12CC3CC(CC(C3)C1)C2 | -35.6% | -10.3% | -4.2% | 2.55% | 15.5% | -5.9%
CC(COc1ccccc1)N(CCCl)Cc1ccccc1 (stereo unspecified) | 2.7% | 10.8% | -1.4% | -43.3% | 38% | 1.8%
CC1=NN(C(=O)Cc2ccccc2)C(=O)/C1=C\c1ccc([N+](=O)[O-])cc1 | -38.2% | -41.5% | -52.4% | -26.4% | -55% | -55.8%
N#CC1=C(Nc2ccccc2)CCC1 | 5% | -11.6% | -0.8% | -38.8% | 2.25% | -5.4%
CCCCN(CCCC)C1(c2ccccc2)OC(c2ccccc2)=CC1=O (stereo unspecified) | 1.45% | 5.75% | -0.55% | -10.5% | 2.8% | 20.6%
COc1ccc2nc3cc(Cl)ccc3c(Nc3ccc(C(O)CCN(C)C)cc3)c2c1 (stereo unspecified) | 39.8% | -2.1% | 25.4% | 24.4% | -2.1% | 5.3%
O=C/C=C/c1ccc2c(c1)OC(CO)C(c1ccc(O)c(O)c1)O2 (stereo unspecified) | 9.15% | 2.2% | 6.7% | 8.15% | 9.7% | 3.2%
Cc1ccsc1C(=O)c1ccccc1 | -11.6% | -7% | -5.65% | -24.6% | -1.5% | 5.45%
CCOC(=O)C(C#N)C1CC2CCC1C2 (stereo unspecified) | -30.2% | -57.4% | -22.2% | -4.9% | -27.1% | -56.8%
[N-]=[N+]=NC1=NNC2(C(=O)N1)c1ccccc1-c1ccccc12 | -6.35% | -17.5% | -22.9% | -5.75% | -30.1% | -18.6%

SMILES | growth inhibition [1] | growth inhibition [2] | growth inhibition [3] | growth inhibition [4] | growth inhibition [5] | growth inhibition [6]
O=C(C=C1CCCCC1)c1ccccc1 | 12.9% | -6.35% | 7.45% | -6.2% | 2.9% | 5.25%
CCCCCCCCCCCCCCCCCC1=Nc2cc(C)c(C)cc2NC(=O)C1 | -21.7% | -31.6% | -30.1% | 7.35% | -12.8% | -8.1%
CCCCCCSc1n[nH]c(=S)s1 | -4.25% | 9.55% | 18.4% | 24.6% | -5.2% | 13.4%
CCCCCC(CCCC)OC(=O)Nc1ccccc1 (stereo unspecified) | -4.35% | 7.85% | 10% | -7% | -1.15% | 4.6%
NC(=O)SCC(=O)Nc1ccc2cccc3c2c1CC3 | 66.2% | 60.3% | 80% (active) | 61.6% | 74.3% (active) | 85.2% (active)
O=C(O)c1ccc(CSc2ccccc2C(=O)O)cc1 | 16.4% | -16.6% | -6.95% | 15.4% | -14.7% | 33.8%
N=c1ccc2ccccc2n1O | 10.6% | -3.85% | -4.2% | -49.1% | 7.2% | -7.9%
CN1CCN(C(=S)N(C(=O)c2ccco2)c2ccccc2)CC1 | -57.8% | -44.3% | -22.6% | -2.4% | -0.1% | -37.9%
CSCCCCCCSC | -0.1% | 5.1% | -2.75% | -27.8% | -5.35% | 5.9%
O=C(CN1CCCCC1)c1ccc(CCc2ccc(C(=O)CN3CCCCC3)cc2)cc1 | 35% | 11.3% | 33.9% | -61.1% | 6.5% | 32.2%
Cc1cnccc1P(=O)(O)O | 13.7% | -4.8% | 6.7% | -21.7% | -3.55% | 5.65%
Cc1cc(OC(C)C)cc(C)c1C(=O)OCC(C)N1CCCC1 (stereo unspecified) | 11.8% | -8.2% | 19.9% | 5.35% | -4.9% | 11.2%
CC[n+]1c(COCCOc2ccccc2)sc2cc3c(cc21)OCO3 | -23.4% | -11.4% | -0.35% | 12% | 2.55% | -18.1%
COC(=O)c1cccc2c1Cc1cc(N)ccc1-2 | -7.9% | -16.8% | -19.6% | -21.4% | 9.7% | -12.2%
COc1cc([N+](=O)[O-])ccc1NC(=O)Nc1nccs1 | 5.75% | 29.9% | 11.9% | -9.25% | 22.4% | -37.3%
c1ccc(N=C(Nc2ccccc2)N2CCCCC2)cc1 | -20% | -50.4% | -7.9% | 9.85% | 9.35% | -21.6%
COC(=O)CC[N+]1=CCC(c2ccccc2)(c2ccccc2)O1 | -9.55% | -24.9% | -20.8% | 5.8% | -15.9% | -7.65%
COc1nc(NC2OCC(O)C(O)C2O)c(NC2OCC(O)C(O)C2O)c(=O)n1C (stereo unspecified) | -7.5% | -1.7% | -11.6% | 22.5% | -31.1% | -12.2%
